From PubChem BioAssay AID720582 (The Scripps Research Institute Molecular Screening Center, 2013)
Out of some 370,000 compounds screened, about 2,300 (0.62%) were called active. The full list was thinned out, with actives kept by preference. Values without a mark were called inactive.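 Rule for the calls: active = inhibition above a per-campaign cutoff equal to the mean of compounds falling between control-based bounds plus 3 SD (cut at about 20% in these data); inactive = the rest.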

target: Disintegrin and metalloproteinase domain-containing protein 10 (Homo sapiens) (UniProt O14672); experiment: blockers of ADAM10 peptide cleavage – biochemical, QFRET, HTS, primary screen (AID 720582); settings: recombinant ADAM10, EDANS/DABCYL FRET peptide cleavage, 3 h; at 7 µM; active compounds read high;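 note: 0% = DMSO wells while the 100% control is not disclosed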
Sequence (O14672 214-748 limits assumed): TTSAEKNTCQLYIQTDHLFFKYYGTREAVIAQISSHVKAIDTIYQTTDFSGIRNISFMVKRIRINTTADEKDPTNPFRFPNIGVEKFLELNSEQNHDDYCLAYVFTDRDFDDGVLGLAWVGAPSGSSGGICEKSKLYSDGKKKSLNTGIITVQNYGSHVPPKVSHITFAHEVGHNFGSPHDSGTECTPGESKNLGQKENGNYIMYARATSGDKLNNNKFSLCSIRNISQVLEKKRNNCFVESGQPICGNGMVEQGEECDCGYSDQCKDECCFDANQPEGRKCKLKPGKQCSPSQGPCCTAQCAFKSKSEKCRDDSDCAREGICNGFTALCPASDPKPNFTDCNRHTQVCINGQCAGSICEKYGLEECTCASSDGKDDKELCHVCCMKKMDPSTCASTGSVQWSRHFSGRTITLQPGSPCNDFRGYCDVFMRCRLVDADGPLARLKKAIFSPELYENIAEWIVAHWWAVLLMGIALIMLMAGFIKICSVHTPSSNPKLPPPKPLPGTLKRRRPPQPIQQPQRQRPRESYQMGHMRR

Structure (SMILES) | inhibition
CC(C)CSc1nnc(-c2cccnc2)n1Cc1ccccc1 | -2.15%
COC(=O)C1CN(Cc2ccc(F)cc2)CCS(=O)(=O)N1Cc1ccc(Cl)cc1 (stereo unspecified) | -0.23%
COc1ccnc(C(=O)N2CCC(Oc3cccnc3)CC2)c1 | 1.62%
Cc1ccccc1NC(=O)C1CCN(c2ncccn2)CC1 | -49.2%
Cc1cc(C)cc(OCC(=O)O/N=C(\N)Cc2ccc([N+](=O)[O-])cc2)c1 | 6.24%
Cc1[nH]c2ccccc2c1C(=O)CN1CC(C)CC(C)C1 (stereo unspecified) | -6.1%
COc1ccc(-n2c(COc3ccc(C)cc3)nnc2SCC(=O)Nc2ccc(Oc3ccccc3)cc2)cc1 | -2.63%
Cc1cccc(CCNS(=O)(=O)c2ccc3c(c2)NC(=O)CO3)c1 | 0.59%
CCOc1ccccc1NC(=O)c1cc(S(=O)(=O)N2CCC3(CC2)OCCO3)ccc1F | -1.65%
c1ccc2c(CCN3CCNC[C@H]3Cc3cccc4ccccc34)cccc2c1 | 79% (active)
COc1cc(/C=C/C(=O)n2cnc3ccccc32)cc(OC)c1OC | -59.7%
COC(=O)[C@]12C[C@H](CC(=O)N3CCOCC3)C(=O)N(Cc3ccc(Cl)cc3Cl)C1=C[C@H](COCc1ccccc1)O[C@@H]2C | 0.45%
CCC(=O)Nc1ccc2c(c1)C(=O)N(C)[C@H]1CC[C@H](CC(=O)NCCOC)O[C@@H]1CO2 | 2.62%
CN(NS(=O)(=O)c1cccs1)c1ncc(C(F)(F)F)cc1Cl | -3.41%
O=[N+]([O-])c1cccc(S(=O)(=O)N2CCCCCC2)c1 | -4.84%
COc1ccc(C(=O)NNc2cc(C)nc(NNC(=O)c3ccc(OC)cc3)n2)cc1 | -1.03%
N#Cc1nc(Cc2cccc3ccccc23)oc1NCc1ccc2c(c1)OCO2 | 22.7% (active)
Cc1ccc(C)c(NS(=O)(=O)c2ccc(OCC(=O)NCc3cccnc3)cc2)c1 | 5.13%
C=CCC[C@@H](Cc1ccc(F)cc1)C(=O)OC[C@H](Cc1c[nH]c2ccccc12)NC(=O)[C@@H](CC=C)CC(=O)N(CCO)Cc1ccccc1 | 41.8% (active)

Structure (SMILES) | inhibition
C#CCN(C[C@H]1[C@H](OC(=O)NC2CCCC2)[C@H](OC(=O)NC2CCCC2)C[C@H]2C(=O)N(c3ccccc3)C(=O)[C@@H]12)S(=O)(=O)c1ccc(C)cc1 | 29.4% (active)
COC(=O)[C@H](C(C)C)N1CCc2nnn(Cc3ccc(C)cc3)c2-c2ccccc2S1(=O)=O | 5.83%
Cc1ccc(NS(=O)(=O)c2ccc(C)c(NC(=O)COc3ccc4ccccc4c3)c2)c(C)c1 | 21.2% (active)
NS(=O)(=O)c1ccc(CCNC(=O)c2ccc(Cl)cc2[N+](=O)[O-])cc1 | -0.8%
CC(C)(C)c1ccc(C(=O)Nc2cc(Cl)c(Br)cc2C(=O)O)cc1 | 19.8% (active)
CCc1ccc2c(c1)NC(=O)C2(C)Cc1ccc(OC(F)(F)F)cc1 (stereo unspecified) | 14.9%
CCOC(=O)c1ccc(NC(=O)c2nc[nH]c2C(=O)N[C@@H](CCCCNC(=O)OC(C)(C)C)C(=O)OC(C)(C)C)cc1 | -1.17%
O=C(CC(O)(C(F)(F)F)C(F)(F)F)Nc1ccc(Cl)c(Cl)c1 | 23.7% (active)
Cc1nc(CNc2ncnc3ccc(-c4ccc5c(c4)OCO5)cc23)cs1 | -136%
C=CCC[C@H](Cc1ccc(F)cc1)C(=O)OC[C@@H](Cc1c[nH]c2ccccc12)NC(=O)[C@H](CC=C)CC(=O)N[C@H](CO)Cc1ccccc1 | 0.78%
CN(C)c1ccc(NC(=O)NC2CCCCN(Cc3ccc(Cl)cc3)C2=O)cc1 (stereo unspecified) | 8.78%
CSc1ccccc1NC(=O)Cc1ccc(Br)cc1 | 2.92%
O=C(NN1C(=O)C2C3C=CC(O3)C2C1=O)c1ccccc1 (stereo unspecified) | 1.76%
CC(NCc1ccco1)C(=O)N1CCCCC1 (stereo unspecified) | -0.25%
O=C(NCCc1c[nH]c2ccccc12)OCc1cn(-c2c(F)cccc2F)nn1 | 2.44%
CCOC(=O)c1csc(NC(=O)C2CCCN(S(=O)(=O)c3ccc(Cl)s3)C2)n1 (stereo unspecified) | 10%
Cc1c(C(C)c2ccccc2O)[nH]c2ccccc12 (stereo unspecified) | 11.8%
Cc1cnc(C(=O)OCc2c(C)cc(C(C)(C)C)cc2C)cn1 | 21.7% (active)
CCOC(=O)[C@@]12CN(C(=O)OC(C)(C)C)CC=C1N(Cc1ccc(OC)cc1)C(=O)[C@H]2CC(=O)NCc1ccc(OC)c(OC)c1 | 1.76%

Structure (SMILES) | inhibition
O=C(CCNC(=O)c1ccc([N+](=O)[O-])cc1)Nc1ccccc1N1CCOCC1 | 1.54%
CC(=O)C1(C(=O)Nc2nccs2)CC(c2ccccc2C(F)(F)F)=NO1 (stereo unspecified) | -3.94%
CCCC(=O)n1nc(NCc2ccc(OC)cc2)nc1NCc1ccc(OC)cc1 | 21.3% (active)
Cc1ccc(O)c(-c2cc(C(=O)NCc3ccccc3)[nH]n2)c1 | 12.6%
Cc1cnc(C(=O)OCC(=O)NCCCc2ccccc2)cn1 | -1.14%
Cc1nc2ccc(C(=O)N3CCN(C(=O)C(C)(C)C)CC3)cc2n1C1CCCC1 | 1.94%
O=C(O)c1cc(S(=O)(=O)N(Cc2ccccc2)c2ccccc2)ccc1Cl | 2.05%
N/C(Cc1ccc([N+](=O)[O-])cc1)=N\OC(=O)COc1ccc2ccccc2c1 | 29.3% (active)
COc1ccc(C(=O)NN2C(=O)C3C(c4ccccc4)C=CC(c4ccccc4)C3C2=O)cc1 (stereo unspecified) | 24.9% (active)
Cc1ccc(CN2CCCCC(NC(=O)C3CCCCC3)C2=O)cc1 (stereo unspecified) | -0.65%
O=S1(=O)c2ccc(Br)cc2OC[C@H](Cc2ccccc2)N1Cc1cn(Cc2ccccc2)nn1 | -9.49%
CC(C)Oc1cc(F)ccc1-c1cc(C(=O)Nc2cccc(Cl)c2)[nH]n1 | 22.1% (active)
COc1ccc(Cn2cc(COC(=O)N(C)Cc3ccccc3)nn2)cc1 | 1.83%
CCOc1ccc(/C=N/NC(=O)C(C)Sc2ccccn2)cc1OCC (stereo unspecified) | -1%
C=CCC[C@@H](Cc1ccc(F)cc1)C(=O)OC[C@@H](C)NC(=O)[C@H](CC=C)CC(=O)N(CCO)Cc1ccccc1 | 8.58%
CCN(c1ccc(NC(=O)COC(=O)CCc2nc3ccccc3n2-c2ccccc2)cc1)C(C)C | 15.2%
COc1ccc(NC(=S)NCC2CCN(c3ccc(OC)cc3)C2)cc1 (stereo unspecified) | 7.62%
O=C(c1ccncc1)N1CC[C@H]2[C@H](CCCN2Cc2ccc(F)cc2)C1 | -25.2%
